High-throughput results: PubChem BioAssay, several laboratories
CendR NRP1 mod – NRP-1/CendR interaction modulation; FAM-RPARPAR peptide binding to NRP-1, fluorescence polarization; inhibition, % at 25 µM; O14786; 360,000 tested, 0.85% active;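 active means inhibition or corrected inhibition above about 18%, plus a signal ratio from 0.5 to 1.5, limit read from the data, passing the limit was not always enough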
M18AAP inhibitor – PfM18AAP enzyme inhibition; AID 1822; 290,000 tested, 1.2% active; recombinant PfM18AAP, H-Glu-NHMec fluorogenic cleavage; inhibition, % at 7.35 µM;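 active means inhibition above the campaign mean inhibition over all tested compounds plus 3 SD, cut at about 28% in these data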;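 further: 0% = plate median of test compound wells and 100% = 2 mM ZnCl2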
APOBEC3G inh – APOBEC3G (human) deaminase inhibition. recombinant A3G, ssDNA deamination FAM/TAMRA fluorescence. AID 493012. 330,000 tested, 0.28% active. inhibition, % at 20 µM. Q9HC16;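 active means inhibition of at least 40% at 20 µM, with no more than 30% in the related APOBEC3A deaminase screen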;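 further: plate controls were DMSO wells with A3G for no effect and wells lacking A3G enzyme for full effect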
A3A deaminase – inhibitors of human APOBEC3A DNA deaminase. AID 493011. inhibition, % at 20 µM. P31941. 330,000 tested, 0.41% active. recombinant A3A, FAM/TAMRA ssDNA deamination fluorescence;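 active means at least 40% inhibition at 20 µM here, with at most 30% in a related deaminase screen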;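 further: plate controls were A3A with DMSO for no effect and wells lacking A3A enzyme for full effect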
Target sequence (P31941 whole entry, looked up): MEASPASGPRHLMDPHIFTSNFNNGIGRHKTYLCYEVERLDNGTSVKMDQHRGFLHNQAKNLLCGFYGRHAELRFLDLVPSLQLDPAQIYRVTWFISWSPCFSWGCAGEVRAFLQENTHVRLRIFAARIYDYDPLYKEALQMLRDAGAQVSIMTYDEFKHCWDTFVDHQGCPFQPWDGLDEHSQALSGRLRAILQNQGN
ALR H2O2 inh – human ALR oxidase inhibition via reduced H2O2; inhibition, % (concentration not given with the values); 290,000 tested, 3.8% active; purified ALR, DTT oxidation, H2O2 HRP-luminol luminescence; P55789;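 active means mean replicate inhibition above about 79%, with every replicate also reaching it, limit read from the data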
Target sequence (P55789 whole entry, looked up): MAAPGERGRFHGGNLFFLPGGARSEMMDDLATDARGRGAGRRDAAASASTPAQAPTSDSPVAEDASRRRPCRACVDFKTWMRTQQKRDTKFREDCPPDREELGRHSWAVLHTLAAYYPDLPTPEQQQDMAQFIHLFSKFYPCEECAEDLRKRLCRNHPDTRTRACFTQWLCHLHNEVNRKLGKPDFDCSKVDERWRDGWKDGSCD
CR mimetic SO – caloric restriction mimetics inhibiting age-related superoxide in yeast. 330,000 tested, 0.18% active. S. cerevisiae aged cells, superoxide DHE fluorescence; active compounds read low. superoxide response (% of plate mean), % at 10 µM;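 active means superoxide response under a set limit, about three screen SD below normal, cut at about 65% in these data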;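 further: yeast aged for seven days with compound at 30 °C before DHE staining; 100% = average MFI of all compound-treated wells on the plate with controls excluded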
Starred values were filed as active, the others as inactive; x = no result shown. In the library only some 5.2% were active in any assay of this set; here they are far more common.

SMILES | CendR NRP1 mod | M18AAP inhibitor | APOBEC3G inh | A3A deaminase | ALR H2O2 inh | CR mimetic SO
O=C(NC(=S)Nc1ccccc1N1CCOCC1)c1ccco1 | -3 | 0 | 0 | 1 | 96* | 101
Cc1ccc(N/N=C/c2ccc(N3CCOCC3)cc2)cc1C | 4 | 12 | -4 | -4 | 99* | 88
Cc1ccc(-n2ccnc(SCC(=O)NC3CCCC3)c2=O)cc1Cl | 4 | x | 2 | -3 | x | 102
COc1ccc(N(C)C(=S)Nc2ccc3nc(C)c(C)nc3c2)cc1 | -8 | 15 | -7 | -7 | 98* | 105
Cc1c(O)ccc(/C=N/Nc2nc(-c3cccnc3)nc3ccccc23)c1O | -5 | 29* | 1 | 1 | 14 | 112
CC(C)c1ccc(NC(=O)CSc2nc(=O)n(CCCN3CCOCC3)c3c2CCC3)cc1 | 5 | x | -3 | 0 | 98* | 109
Cc1cc(C)c(NC(=O)C(=O)NCc2ccco2)c(C)c1 | -14 | -2 | -3 | 3 | -15 | 97
Oc1ccccc1/C=N/NC(=S)NCCc1ccccc1 | -10 | 29* | x | x | 11 | 102
O=C(NC(=S)NCc1nc2ccccc2[nH]1)c1ccccc1F | 11 | 7 | 2 | 3 | 3 | 66
COc1ccccc1NC(=O)CSc1nc(N)c(-c2ccccc2)c(=O)[nH]1 | -9 | -1 | -6 | -2 | -13 | 91
COc1ccc2c(c1OC)C(=O)N1c3ccccc3N=C(c3ccc([N+](=O)[O-])cc3)CC21 (stereo not drawn) | 14 | 24 | x | x | 97* | 90
CSc1ccc(/C=C(\C(=O)O)c2ccc(S(=O)(=O)N3CCCCC3)s2)cc1 | -11 | 2 | -6 | 4 | 90* | 123
N#CCC(=O)Nc1ccc(C(=O)OCC(=O)Nc2ccc3ccccc3c2)cc1 | -26 | x | -10 | 23 | 92* | 89
CCOC(=O)c1c(-c2ccccc2)[nH]c2ccc(O)cc12 | 1 | 9 | -6 | -1 | 98* | 90
O=C(NC1CCCCC1)C(c1cc2ccccc2o1)N1CCOCC1 (stereo not drawn) | 3 | x | x | x | x | x
Cc1ccc2c(c1)Oc1ccc(NC(=O)CCl)cc1C(=O)N2 | -2 | -10 | -3 | 1 | 93* | 107
Cc1ccc(/C=C/C(=O)c2c(C)nc3ccccn23)cc1 | 0 | 4 | -4 | 0 | 98* | 93
CC(C)(C)c1ccc(N=C2SCC(=O)N2Cc2cccs2)cc1 | 6 | -6 | -9 | -4 | x | 112
Cc1ccc(C(=O)Nc2cccc(C(F)(F)F)c2)cc1NC(=O)c1nccnc1N | -7 | x | -1 | 1 | -8 | 90
Cc1ccc(S(=O)(=O)CC(=O)Nc2ccc(Cl)cn2)cc1 | -5 | 3 | -4 | -9 | 21 | 125
COc1cccc(C(=O)N(Cc2ccc(N(C)C)cc2)C2CCS(=O)(=O)C2)c1 (stereo not drawn) | -3 | -5 | -3 | -2 | 88* | 90
C=CCn1c(SCC(=O)Nc2ccc(NC(=O)c3ccco3)c(OC)c2)nnc1-c1ccncc1 | -7 | 18 | 9 | -1 | 99* | 105
CCOc1ccc(C(=O)C(C)OC(=O)c2cnc(C)cn2)cc1 (stereo not drawn) | 2 | x | -5 | -4 | -1 | 88
COc1cccc(/C=N/NC(=S)Nc2cccc(S(=O)(=O)N(C)C)c2)c1 | -16 | -3 | 35 | -11 | 5 | 95
Cc1cc(C(=O)Nc2cccc3ccccc23)oc1C | -3 | x | x | x | x | x
SMILES | CendR NRP1 mod | M18AAP inhibitor | APOBEC3G inh | A3A deaminase | ALR H2O2 inh | CR mimetic SO
CC1(C)Cc2c(sc3[nH]c(=S)n(Cc4ccco4)c(=O)c23)CO1 | -11 | 5 | -3 | -2 | 98* | 114
CCOC(Cn1ccc(=O)[nH]c1=O)OCC | 26* | 1 | -5 | -1 | 1 | 93
NC(=O)C1CCN(C(=O)c2ccc(NS(=O)(=O)c3ccc(F)cc3)cc2)CC1 | -5 | x | 0 | 1 | 8 | 126
Cc1nc(C)c(-c2csc(Nc3ccc(F)cc3)n2)s1 | 0 | 4 | -6 | 4 | 94* | 84
O=C(O)Cn1cc(/C=c2/sc3nc4ccccc4n3c2=O)c2ccccc21 | -87 | 11 | -5 | 0 | 99* | 96
O=C(CSC1=Nc2ccccc2C2CC=NN12)Nc1ccc(F)cc1Cl (stereo not drawn) | -8 | 4 | -6 | 3 | 74 | 101
C=CCN(c1ccccc1)S(=O)(=O)c1cc2c(cc1C)NC(=O)CO2 | -14 | 7 | 2 | 0 | -3 | 111
CCOc1cc(/C=N/NC(=O)C(OC)c2ccccc2)ccc1O (stereo not drawn) | -4 | 3 | -1 | -6 | 100* | 97
